Compounds without any hit were thinned out: in the full panel of roughly 83,000, 20% have a hit.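 How to read the values: 0–100, growth inhibition (40 = 60% inhibited); 0, no net growth; -100 to 0, cell death (-40 = 40% of starting cells died; -100 = all dead).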 Values without a mark were called inactive. Activity calls are given as the source filed them. Rule for the calls: active = growth percent below 10; inactive = the rest.

Experiment in all cases: NCI-60 one-dose screen, 48 h (100 = growth as untreated, 0 = no growth, -100 = all killed)
Holding throughout (details): 10 µM unless noted

Assay [1] relates to HCT-15 colon.
Assay [2] relates to HT29 colon.
Assay [3] relates to SNB-75 CNS.
Assay [4] relates to SNB-19 CNS.
Assay [5] concerns U251 CNS.
The subject of assay [6] is PC-3 prostate.
Assay [7] concerns SK-MEL-5 melanoma.
The subject of assay [8] is UACC-62 melanoma.
The test system of assay [9] is LOX IMVI melanoma.
The test system of assay [10] is SK-MEL-28 melanoma.
Assay [11] concerns SK-MEL-2 melanoma.
The subject of assay [12] is EKVX NSCLC.
Assay [13] deals with SN12C renal.
The subject of assay [14] is UO-31 renal.
Assay [15] relates to TK-10 renal.
For assay [16], the system named is ACHN renal.
The test system of assay [17] is CAKI-1 renal.
For assay [18], the system named is A498 renal.
In assay [19] the test system is CCRF-CEM leukemia.
Assay [20] deals with MOLT-4 leukemia.

On to `Cc1nn(Cc2ccccc2)cc1C(=O)Nc1sc2c(c1C(N)=O)CCC(=O)C2`, for which the growth in assay [1] was 13.6%; in assay [2] it was 13.1%; in [3] it was 54.5%; in assay [4], 63%; in assay [5], 23.2%; in assay [6] it was 15.6%. For the same compound, the growth in assay [7] was 28.8%; in assay [8], 13.9%; in assay [9], 17.2%; in assay [10] it was 29.8%; in [11], 74.5%; in assay [12], 54.9%. Also, the growth in assay [13] is 15.5%; in [14], 11.8%; in assay [15] it was 15.5%; in assay [16], 5.29% (active); in assay [17], 5.49% (active); in [18] it was 108%. The results for the growth in assay [19] and in [20] were 9.5% (active) and 16.5%, respectively.
For `CC(=O)NCC(=O)Nc1ccc(-c2nnc3ccccn23)nc1.CC(=O)NCC(=O)Nc1ccc(-c2nnc3ccccn23)nc1.[Pt+2]`, the growth in assay [1] was 109%; in assay [2] it was 98.3%; in assay [3] it was 132%; in [4], 107%; in [5], 99.4%; in [6] it was 101%. The growth in [7] was 108%; in [8] it was 110%; in [9] it was 106%; in assay [10], 118%; in [11] it was 91.4%; in assay [12] it was 110%. Also, the growth is 106% in assay [13]; 106% in assay [14]; 103% in [15]; 103% in assay [16]; 115% in [17]; 101% in [18]. Besides, the growth is 93.3% in assay [19] and 96.9% in assay [20].
On to `O=C1c2ccccc2C(=O)c2cc(Cn3cc[n+](Cc4ccc5ccccc5c4)c3)ccc21`, for which the growth in assay [1] was 98.1%; in assay [2], 73.1%; in [3], 62.8%; in assay [4] it was 79.5%; in assay [5], 85.8%; in [6], 38.8%. Also, the growth was 68.3% in assay [7]; 61.1% in assay [8]; 94.9% in assay [9]; 94.5% in assay [10]; 89.1% in assay [11]; 70.9% in assay [12]. Besides, the growth in assay [13] is 74.4%; in [14], 82.5%; in [15] it was 107%; in assay [16], 108%; in [17], 96.5%; in assay [18] it was 98.3%. In addition, the growth is 71% in assay [19] and 79.1% in assay [20].
In the case of `Cc1ccc(-n2nnc(C3=NCCc4c3[nH]c3ccc(Cl)cc43)c2C)cc1`, the growth was 65.8% in assay [1]; 74.4% in assay [2]; 103% in [3]; 83.3% in [4]; 80% in assay [5]; 62.1% in assay [6]. Moreover, the growth is 79.1% in assay [7]; 30.5% in [8]; 63% in assay [9]; 100% in assay [10]; 62.6% in assay [11]; 70.8% in assay [12]. Also, the growth in assay [13] was 81.6%; in assay [14], 57.8%; in assay [15], 78.9%; in assay [16], 57.2%; in assay [17], 56.1%; in assay [18] it was 66.5%. In addition, the growth in [19] is 27.8%; in assay [20], 49.6%.
In the case of `C=CC(=O)Nc1cccc(C)c1Nc1cc(-c2cccnc2Cc2c(C)c(OC)cc(OC)c2C)ncn1`, the growth in [1] was 42.3%; in [2], 5.04% (active); in [3] it was 23.9%; in assay [4], 23.3%; in assay [5] it was -16.1% (active); in assay [6], 8.05% (active). For the same compound, the growth in assay [7] is 57.9%; in [8] it was 38%; in assay [9] it was 13.9%; in [10] it was 44.3%; in [11], -29% (active); in [12], 82.1%. For the same compound, the growth in assay [13] is 30.1%; in assay [14], 51%; in assay [15], -8.59% (active); in [16], 29.7%; in [17], 36.4%; in [18], -4.92% (active). Also, the figures for the growth in assay [19] and in assay [20] were -0.444% (active) and -7.26% (active), respectively.
Take `COc1cc(-c2ccc(N=Nc3c(O)c(C(=O)Nc4ccccc4OC)cc4ccccc34)c(OC)c2)ccc1N=Nc1c(O)c(C(=O)Nc2ccccc2OC)cc2ccccc12`: the growth in assay [1] is 101%; in [2], 108%; in assay [3] it was 74.8%; in assay [4], 96%; in assay [5] it was 94%; in assay [6], 93.4%. For the same compound, the growth was 98.9% in assay [7]; 101% in assay [8]; 86.3% in [9]; 97.4% in [10]; 101% in assay [11]; 96.4% in [12]. Moreover, the growth is 98.6% in [13]; 78.7% in [14]; 110% in assay [15]; 90.7% in assay [16]; 83.8% in [17]; 78% in assay [18]. The growth in assay [20] is 93.8%.
Consider `CC(C)n1nc(C#Cc2cccc(NC(=O)c3cccc(C(F)(F)F)c3)c2)c2c(N)ncnc21`, for which the growth in assay [1] was -3.07% (active); in [2] it was -11.7% (active); in assay [3] it was -66.2% (active); in [4], 5.79% (active); in assay [5], 2.84% (active); in assay [6], 16.4%. Moreover, the growth in assay [7] was -61.4% (active); in assay [8], -56.1% (active); in assay [9] it was -91.8% (active); in assay [10], -27.9% (active); in [11], -65.2% (active); in [12] it was 1.52% (active). The growth in [13] is -8.6% (active); in [14], -51.4% (active); in assay [15], -56.8% (active); in assay [16], -31.9% (active); in assay [17], -40.9% (active); in [18], -80.6% (active). The growth in assay [19] was 11.8%; in [20], 2.57% (active).

These data come from PubChem BioAssay (NCI).
